PubChem BioAssay
Calls of active or inactive are those of the source.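 Rule for the calls, unless noted: active = visual image review flags a hit and inhibition of aggregation exceeds 20%; inconclusive = visual hit but inhibition at or below 20%; inactive = no hit on visual image review.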

Key:
[1] = inhibitors of TNFa-induced NFkB p65 translocation, primary screen, imaging, HUVEC, MLSMR starter and 10KST1 sets (AID 438;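 active = inhibition above 20% together with a positive visual image hit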;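 note: compound added about 3h40 before a 20 min TNFalpha stimulation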;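 for inhibition: signal is the nuclear over cytoplasmic p65 intensity ratio per well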); details: HUVEC TNFa-induced p65 nuclear translocation; cell count: measured here: nuclei count (cytotoxicity indicator), at 2.08 µM; inhibition: at 2 µM, stronger effect = higher value, 0% TNFa-plus-vehicle, 100% no-TNFa wells
[2] = inhibitors of mutant huntingtin aggregation, primary screen, imaging, exon1htt(103Q)mCFP cells, high-content imaging (AID 483); details: exon1htt(103Q)mCFP cell line, aggregate imaging, at 2 µM; inhibition of aggregation: stronger effect = higher value; nuclei count: measured here: cell count, toxicity;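 note: compound exposure lasted 3 days before fixation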;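 for nuclei count: percent of the per-plate median nuclei count of sample wells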
[3] = inhibitors of E-selectin induction by TNFa, primary screen, imaging, HUVEC, immunofluorescence, MLSMR starter and 10KST1 sets (AID 487;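 active = visually confirmed hit in the image check and inhibition above 20%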;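 for inhibition: signal is fraction of cell area covered by stained E-selectin grains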;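 for nuclei count: 100% = median nuclei count of all wells on the same plate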); details: HUVEC TNFalpha-induced E-selectin immunofluorescence imaging, at 2 µM; inhibition: stronger effect = higher value; nuclei count: measured here: cell number, toxicity
[4] = target: Voltage-gated potassium channel subunit beta-2 (Rattus norvegicus) (UniProt P62483); assay: KvBeta enzyme negative modulators, primary screen, biochemical, NADPH fluorescence (AID 622;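 active = fluorescence slope higher than the sample average by over 3 SD, cut at about -0.22 in these data, passing the limit was not always enough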;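 note: slope of raw intensity against log time taken from 70 to 1610 s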); details: recombinant KvBeta, 4-cyanobenzaldehyde reduction, at 10 µM, stronger effect = higher value
Chain of Voltage-gated potassium channel subunit beta-2 (Rattus norvegicus) (P62483 whole entry, looked up): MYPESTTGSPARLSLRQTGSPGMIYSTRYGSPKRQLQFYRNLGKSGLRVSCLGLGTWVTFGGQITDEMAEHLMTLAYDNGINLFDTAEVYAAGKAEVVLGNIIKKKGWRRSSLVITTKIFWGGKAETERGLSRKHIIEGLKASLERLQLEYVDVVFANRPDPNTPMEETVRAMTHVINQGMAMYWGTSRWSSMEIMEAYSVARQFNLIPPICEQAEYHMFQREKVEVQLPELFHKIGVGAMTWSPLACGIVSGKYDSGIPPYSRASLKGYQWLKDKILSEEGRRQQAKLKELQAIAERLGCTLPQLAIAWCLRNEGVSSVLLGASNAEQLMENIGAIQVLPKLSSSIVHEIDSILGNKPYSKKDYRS

[5] = target: Voltage-gated potassium channel subunit beta-2 (Rattus norvegicus) (UniProt P62483); assay: KvBeta positive modulators, primary screen, biochemical, NADPH fluorescence (AID 623;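 active = NADPH fluorescence slope more negative than the mean of all samples by about 3 SD, 99.7% confidence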;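 note: fluorescence intensity change per second fitted from 20 to 320 s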); details: Recombinant KvBeta, NADPH fluorescence decrease slope, 10 min; at 10 µM; stronger effect = lower value
[6] = target: Alpha-2C adrenergic receptor (Homo sapiens) (UniProt P18825); assay: modulators of alpha2C/GIRK thallium flux, primary screen, cell-based, HEK293 alpha2C/GIRK1/2 (AID 624;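 active = fluorescence slope after compound addition differing from the mean of all screened samples at 99.7% confidence, in either direction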;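 note: slope of fluorescence ratio to pre-addition baseline per second over 15 to 24 s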); details: thallium flux BTC fluorescence, at 10 µM, actives lie on both sides
Chain of Alpha-2C adrenergic receptor (Homo sapiens) (P18825 whole entry, looked up): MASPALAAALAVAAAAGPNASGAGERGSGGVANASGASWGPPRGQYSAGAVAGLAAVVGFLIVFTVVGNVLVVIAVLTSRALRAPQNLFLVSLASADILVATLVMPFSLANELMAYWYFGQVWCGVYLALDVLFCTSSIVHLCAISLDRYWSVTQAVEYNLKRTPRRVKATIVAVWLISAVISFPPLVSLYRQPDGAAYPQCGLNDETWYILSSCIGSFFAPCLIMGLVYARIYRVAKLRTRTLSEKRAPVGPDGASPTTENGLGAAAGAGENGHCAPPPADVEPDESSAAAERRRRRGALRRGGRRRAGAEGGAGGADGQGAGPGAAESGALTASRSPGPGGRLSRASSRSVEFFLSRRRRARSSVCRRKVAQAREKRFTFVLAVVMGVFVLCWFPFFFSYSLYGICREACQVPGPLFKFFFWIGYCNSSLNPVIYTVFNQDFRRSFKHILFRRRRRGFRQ

[7] = inhibitors of Sendai virus-induced IRF3 signaling, primary screen, TLR/RLR signaling modifier project, cell-based, Sendai virus stimulus, luciferase, 10K MLSCN set (AID 602276;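 active = inhibition at or above 50% at 10 µM; inactive = inhibition below 50%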;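 note: firefly luciferase from ISG56 promoter only with Renilla not read in this screen; 0% = Sendai virus plus DMSO and 100% = medium plus DMSO without virus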); details: HEK293 RL24 IRF3 luciferase reporter, at 10 µM, stronger effect = higher value
[8] = inhibitors of poly I:C-induced TLR3 signaling, primary screen, cell-based, poly I:C stimulus, luciferase, 10K MLSCN set (AID 602277;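 active = inhibition of the reporter signal at or above 50%; inactive = inhibition below 50%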); details: HEK293-TLR3 RL24 IRF3 luciferase reporter, at 10 µM, stronger effect = higher value

Structure (SMILES) | cell count [1] | inhibition [1] | inhibition of aggregation [2] | nuclei count [2] [%] | inhibition [3] | nuclei count [3] [%] | fluorescence slope [4] | NADPH fluorescence slope [5] | slope [6] | inhibition [7] | inhibition [8]
COc1ccc(C)cc1S(=O)(=O)N(C)CC(=O)Nc1ccc2c(c1)OCO2 | 505 | -15.7% (inactive) | 8.7% (inactive) | 94.7 | 26.3% (inactive) | 84.9 | -0.616 (inactive) | -5e-05 (inactive) | 0.00341 (inactive) | 12.3% (inactive) | 12.3% (inactive)
O=C(CCn1c(=O)oc2ccccc21)NCCN1CCOCC1 | 653 | -15.1% (inactive) | 2.6% (inactive) | 110 | -9.1% (inactive) | 99.8 | -0.58 (inactive) | -5.4e-05 (inactive) | 0.00667 (inactive) | -16.3% (inactive) | -13% (inactive)
Cc1nnc(Nc2ccccn2)c2ccccc12 | 657 | 7.2% (inactive) | 8.1% (inactive) | 104 | -61.4% (inactive) | 109 | -0.465 (inactive) | -4.2e-05 (inactive) | 0.00477 (inactive) | 8.64% (inactive) | 13.2% (inactive)
CCN(CC)C(=O)C1CCC(CNS(=O)(=O)c2cccc3cccnc23)CC1 (stereo not drawn) | 787 | 4.4% (inactive) | -8.4% (inactive) | 94.4 | -26.3% (inactive) | 114 | -0.497 (inactive) | -2.6e-05 (inactive) | 0.00724 (inactive) | 11.4% (inactive) | 16.8% (inactive)
O=C(Nc1ccc(N2C(=O)C3C4C=CC(C4)C3C2=O)cc1)Nc1cccnc1 (stereo not drawn) | 426 | 0% (inactive) | -7.7% (inactive) | 104 | -33.4% (inactive) | 112 | -0.334 (inactive) | -2.1e-05 (inactive) | 0.00357 (inactive) | 7.37% (inactive) | 3.82% (inactive)
COc1ccccc1NS(=O)(=O)c1ccc(OC)c(OC)c1 | 401 | 5.5% (inactive) | 0.8% (inactive) | 101 | 30.1% (inactive) | 96 | -0.484 (inactive) | -4.4e-05 (inactive) | 0.00597 (inactive) | 1.27% (inactive) | 24.3% (inactive)
CC(=O)c1ccc(OCC(O)CN2CCN(Cc3ccc4c(c3)OCO4)CC2)cc1 (stereo not drawn) | 522 | 4.5% (inactive) | -3.8% (inactive) | 87.9 | -33.9% (inactive) | 108 | -0.536 (inactive) | -4.2e-05 (inactive) | 0.0062 (inactive) | 11.6% (inactive) | 40.6% (inactive)
COc1ccc(S(=O)(=O)NCc2ccc(C(=O)O)cc2)cc1 | 375 | 2.2% (inactive) | -11.9% (inactive) | 55.2 | -91.6% (inactive) | 93.9 | -0.624 (inactive) | -2.6e-05 (inactive) | 0.0062 (inactive) | 9.81% (inactive) | 17.1% (inactive)
CCC(C)NC(=O)CS(=O)(=O)Cc1nc(-c2cccc(OC)c2)oc1C (stereo not drawn) | 638 | -1.3% (inactive) | -7.7% (inactive) | 99.2 | -44.8% (inactive) | 107 | -0.523 (inactive) | 2.7e-05 (inactive) | 0.00702 (inactive) | 9.35% (inactive) | 4.33% (inactive)
CC(CC(=O)NCc1ccccc1)C1CCCO1 (stereo not drawn) | 439 | -2% (inactive) | 20.9% (inactive) | 92.2 | -112% (inactive) | 114 | -0.463 (inactive) | -3.8e-06 (inactive) | 0.0065 (inactive) | -2.84% (inactive) | -9.76% (inactive)
COc1cccc(-c2nnc(SCC(=O)N3CCCc4ccccc43)o2)c1 | 642 | 3.6% (inactive) | -6.3% (inactive) | 100 | -56.4% (inactive) | 109 | -0.378 (inactive) | -5e-05 (inactive) | 0.00375 (inactive) | 5.85% (inactive) | 26.1% (inactive)
Cc1cccc2c1N(CC(=O)OC(C)C)C(=O)C2=O | 854 | 0% (inactive) | -1.4% (inactive) | 105 | -67.4% (inactive) | 121 | -0.612 (inactive) | -6.4e-06 (inactive) | 0.00621 (inactive) | -2.09% (inactive) | 29% (inactive)
O=C(CC1(O)C(=O)Nc2ccccc21)c1ccc2c(c1)OCO2 (stereo not drawn) | 484 | 4.5% (inactive) | -8.1% (inactive) | 102 | -22.5% (inactive) | 110 | -0.384 (inactive) | 2.8e-06 (inactive) | 0.00339 (inactive) | 10.1% (inactive) | 35.2% (inactive)
Cc1cccc(NC(=O)c2cnc3sccn3c2=O)n1 | 613 | -1.9% (inactive) | -0.7% (inactive) | 115 | -24.4% (inactive) | 109 | -0.604 (inactive) | 5e-07 (inactive) | 0.00666 (inactive) | -25.6% (inactive) | -61.7% (inactive)
CC(C)=CCC(C)(C)C1OCCN1C(=O)c1ccccc1 (stereo not drawn) | 450 | 1.5% (inactive) | 1.2% (inactive) | 116 | 10.2% (inactive) | 106 | -0.444 (inactive) | 2e-05 (inactive) | 0.00511 (inactive) | 8.82% (inactive) | 12.9% (inactive)
COc1ccc(-c2nnc(SCC(=O)N3CCCCC3)o2)cc1OC | 670 | -1.6% (inactive) | 5.7% (inactive) | 120 | -85.6% (inactive) | 123 | -0.543 (inactive) | -9.6e-06 (inactive) | 0.00656 (inactive) | 3.05% (inactive) | 15.9% (inactive)
O=C(Nc1ccccc1)c1cccc(N2CCCC2=O)c1 | 363 | -6.9% (inactive) | -3.4% (inactive) | 101 | -74.1% (inactive) | 88 | -0.457 (inactive) | 3.8e-05 (inactive) | 0.00552 (inactive) | -43.5% (inactive) | -128% (inactive)
O=C1C2C3C=CC(C3=C3CCCCC3)C2C(=O)N1c1ccccc1 (stereo not drawn) | 512 | -10.1% (inactive) | 3.7% (inactive) | 104 | -29.2% (inactive) | 103 | -0.61 (inactive) | -3.9e-06 (inactive) | 0.00655 (inactive) | 12.4% (inactive) | 16% (inactive)
CC1=C(C(N)=O)C(c2ccccn2)n2nc(-c3ccccc3Cl)nc2N1 (stereo not drawn) | 588 | -5.4% (inactive) | -14.7% (inactive) | 104 | -11.6% (inactive) | 111 | -0.553 (inactive) | -3.1e-05 (inactive) | 0.0061 (inactive) | -2.04% (inactive) | 17.2% (inactive)
CN(C)c1cccc(C(=O)OCC(=O)NCc2ccco2)c1 | 806 | -12.9% (inactive) | 5.8% (inactive) | 85.3 | 9.6% (inactive) | 97.5 | -0.603 (inactive) | 3e-05 (inactive) | 0.0074 (inactive) | 10.8% (inactive) | 5.69% (inactive)
O=C1OC(N2CCN(c3ccccn3)CC2)c2ccccc21 (stereo not drawn) | 697 | 9.1% (inactive) | -14.4% (inactive) | 104 | 34.3% (inactive) | 88.3 | -0.633 (inactive) | -3.6e-05 (inactive) | 0.00362 (inactive) | 19.9% (inactive) | 12% (inactive)
c1ccc(N=P(c2nc3ccccc3o2)(N2CCOCC2)N2CCOCC2)cc1 | 547 | -7.9% (inactive) | 23.4% (inactive) | 87.6 | -1.8% (inactive) | 107 | -0.497 (inactive) | -1.9e-05 (inactive) | 0.00625 (inactive) | 3.09% (inactive) | -19.6% (inactive)
Cc1cc(C)c(OCC(=O)Nc2cccc(O)c2)cc1C | 252 | -14.9% (inactive) | 46.4% (active) | 40.4 | -20.3% (inactive) | 102 | -0.44 (inactive) | -8.2e-06 (inactive) | 0.0065 (inactive) | 16.6% (inactive) | 11.6% (inactive)
Cc1[nH]nc(N=CC2=C(O)CC(C)(C)CC2=O)c1-c1ccc(Cl)cc1 | 344 | 10.1% (inactive) | -7.7% (inactive) | 102 | -27.4% (inactive) | 128 | -0.402 (inactive) | 1.2e-05 (inactive) | 0.00588 (inactive) | 11.6% (inactive) | -25.9% (inactive)
Cn1c(=O)c2c(nc(SCCCC#N)n2Cc2c(F)cccc2Cl)n(C)c1=O | 868 | 0.6% (inactive) | 9.8% (inactive) | 82.3 | -6.8% (inactive) | 108 | -0.589 (inactive) | -6.6e-06 (inactive) | 0.00598 (inactive) | -9.31% (inactive) | 7.45% (inactive)
Cc1c(C(=O)Nc2nnc(C(F)(F)F)s2)oc2ccccc12 | 778 | -8.8% (inactive) | -7.7% (inactive) | 121 | -57.7% (inactive) | 108 | -0.419 (inactive) | 2.3e-05 (inactive) | 0.00814 (inactive) | -13.9% (inactive) | -95.9% (inactive)
O=C1c2ccccc2C(=O)N1CCCn1nnc(-c2ccc(N3CCOCC3)cc2)n1 | 319 | -8.2% (inactive) | 28% (inactive) | 111 | -80.5% (inactive) | 109 | -0.619 (inactive) | -1.3e-05 (inactive) | 0.00347 (inactive) | 15.2% (inactive) | 21.3% (inactive)
N#CC1=C(N)N(c2ccccc2)C(c2ccco2)C1(C#N)C#N (stereo not drawn) | 322 | 2% (inactive) | -3.9% (inactive) | 103 | 3.9% (inactive) | 107 | -0.427 (inactive) | -1.7e-05 (inactive) | 0.00559 (inactive) | 1.35% (inactive) | 9.78% (inactive)
